Drawing on PubChem BioAssay AID1851 (National Center for Advancing Translational Sciences (NCATS), 2009), this text covers AC50 and activity, negative = inhibition for 102 compounds.

In general, AC50 refers to the midpoint of the concentration-response curve, whichever way the signal moves.

Out of some 16,000 compounds screened, about 2,600 (16%) were called active. About 20% were inconclusive and are not listed. Calls come from the whole dose curve; as a rule, active = well fitted curve in the direction sought with a large enough effect; inconclusive = small, poorly fitted or top-dose-only effect, or effect the other way; inactive = no such curve, though single readings can be large or run the other way. A selection follows. Where a structure was tested more than once in an assay, its records may differ in their call.
% is set by controls: 0 for no effect and ±100 for the full control effect.

For the assay, the target named is Cytochrome P450 2D6 (Homo sapiens) (UniProt P10635). Put plainly: Cytochrome panel assay with activity outcomes. The following applies: recombinant CYP, pro-luciferin dealkylation, luminescence, p450-cyp2d6; series mostly up to 57.1 µM.
Cytochrome P450 2D6 (Homo sapiens), sequence (P10635 whole entry, looked up): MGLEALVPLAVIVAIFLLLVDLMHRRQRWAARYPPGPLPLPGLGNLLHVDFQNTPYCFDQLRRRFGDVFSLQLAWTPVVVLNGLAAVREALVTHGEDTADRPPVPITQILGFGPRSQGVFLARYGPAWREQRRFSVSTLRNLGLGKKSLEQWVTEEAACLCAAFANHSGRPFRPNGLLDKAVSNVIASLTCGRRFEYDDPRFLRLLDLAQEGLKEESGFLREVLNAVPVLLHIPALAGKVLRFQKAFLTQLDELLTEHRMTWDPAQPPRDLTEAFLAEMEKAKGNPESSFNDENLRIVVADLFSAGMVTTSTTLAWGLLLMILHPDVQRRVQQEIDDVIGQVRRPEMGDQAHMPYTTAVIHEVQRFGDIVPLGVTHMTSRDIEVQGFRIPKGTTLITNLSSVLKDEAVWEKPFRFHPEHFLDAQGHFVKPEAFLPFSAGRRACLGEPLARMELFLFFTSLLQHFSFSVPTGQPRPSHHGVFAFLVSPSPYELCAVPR
Take `O=C(CSc1ccc(C(F)(F)F)cc1[N+](=O)[O-])Nc1ccccc1`: the AC50 result was “inactive”. Same read-out and setting: the same measure for `COc1ccc2c(c1)-c1ccccc1S(=O)(=O)N2C`: “inactive”; for `Cc1ccc(OCCNC(=O)c2cncc(Br)c2)cc1C`: “inactive”; for `N#CC(=C1CCCC1)c1nc(-c2ccccc2)cs1`: “inactive”.

Regarding `COc1c(Cl)cc(Cl)cc1CNCCNCC(C)O` (configuration not stated), the half-maximal activity concentration (AC50) was 1.78 µM (active). Regarding `COC(=O)C1C(=O)C2=C(CC1C)NC(=O)CC2c1cccc(C)c1` (configuration not stated), the AC50 entry is “inactive”.

In the case of `O=C(Nc1ccc2nc(SCc3ccc(Cl)cc3)sc2c1)c1ccccc1C(=O)N1CCOCC1`, the AC50 result was “inactive”.

On to `CCC(=O)Nc1ccccc1C(=O)OCC(=O)c1ccccc1`, for which the AC50 result is “inactive”.

`CCCc1cc(=O)oc2cc(OCC(=O)N3CCc4ccccc43)ccc12`: the AC50 result is “inactive”.

Consider `CCOc1[nH]n(-c2ccccc2)c(=O)c1C=Nc1ccc(Cl)cc1`, for which the AC50 entry was “inactive”.

Regarding `COCC(=O)Oc1c(S(=O)(=O)c2ccc(C)cc2)c(C)nn1-c1ccccc1`, the AC50 entry is “inactive”. Regarding `Cn1c2c(c(=O)n(C)c1=O)[C@@H]1c3c(ccc4ccccc34)OC[C@@H]1CO2`, the AC50 result was “inactive”.

Take `CC(C)(CO)Cc1cc(C(C)(C)C)c(O)c(C(C)(C)C)c1`: the AC50 entry was “inactive”. As to `O=C(O)CCC(=O)CCC(=O)c1ccccc1`, the AC50 entry is “inactive”. On to `O=C(NCc1ccc(F)cc1)C1CCN(S(=O)(=O)N2CCCCC2)CC1`, for which the AC50 result is “inactive”.

Turning to `CN(C)C(=O)c1ccc(-c2cc(N(C)Cc3ccco3)ncn2)cc1`, the AC50 result was “inactive”. In the case of `CC(C)Cc1ccc([C@H](C)C(=O)O)cc1`, the AC50 entry was “inactive”. On to `Cc1noc(C)c1-c1ccc2ncnc(N3CCOCC3)c2c1`, for which the AC50 result is “inactive”. For the compound `COc1ccc2c(c1OC)C(=O)N(C(C)C(=O)O)C2=O` (configuration not stated), the AC50 entry was “inactive”. As for `Cc1c(C)n(C(=O)CN2CCC(C)CC2)c2ccccc12`, the AC50 was 3.16 µM (active). On the same count and under the same terms, the same measure for `O=C(c1cnccn1)N1CCC2(CC1)CN(c1ccccc1)C2`: “inactive”; for `Cc1cc(OC(=O)c2ccccc2Br)cc(=O)n1C`: “inactive”; for `Cc1ccc(NC(=S)NC(=O)c2c(-c3ccccc3Cl)noc2C)cc1`: “inactive”.

Consider `CC(C)(C)NC(=O)COC(=O)c1cncc(Br)c1`, for which the AC50 result is “inactive”. Regarding `Cc1ccc(NC(=S)N2CCN(C3CCCCC3)CC2)cc1`, the half-maximal activity concentration (AC50) is 14.1 µM (active). On to `CCOc1ccc(NC(=O)c2nnn(CC(=O)Nc3ccccc3OC)c2N)cc1`, for which the AC50 entry is “inactive”.

In the case of `Cc1nc2ncnn2c(C)c1CCC(=O)NCc1ccco1`, the AC50 entry is “inactive”. Take `CCCCc1nc(SCC(=O)Nc2ncccn2)n[nH]1`: the AC50 entry was “inactive”.

Regarding `S=C(Nc1ccc2c(c1)Cc1ccccc1-2)Nc1ccc2c(c1)Cc1ccccc1-2`, the activity, negative = inhibition was 1.03% [at 11.4 µM] (inactive). With `COc1ccc(CNc2nc(-c3c(C)noc3C)nc3ccccc23)c(OC)c1`, the AC50 result was “inactive”. On the same count and under the same terms, the same measure for `O=C(COC(=O)c1cccnc1)c1ccc(Cl)c(Cl)c1`: 2.51 µM (active). For `COc1ccc(Cn2nnnc2C(c2ccccc2Cl)N2CCC(C(N)=O)CC2)cc1` (configuration not stated), the AC50 result was “inactive”.

`Cn1c(=O)n(CC#N)c2ccccc21`: the AC50 result was “inactive”. Same read-out and setting: the same measure for `CNCCC=C1c2ccccc2C=Cc2ccccc21`: 5.01 µM (active); for `C(=N\n1cnnc1)/c1cccn1-c1ccccc1`: “inactive”. In the case of `COc1ccc(C(=O)Nc2scc(-c3ccc(Cl)cc3Cl)c2C(N)=O)cc1`, the AC50 entry was “inactive”. In the case of `Cc1nc2ccccn2c1/C(O)=C1\C(=O)C(=O)N(CCCn2ccnc2)C1c1ccncc1` (configuration not stated), the AC50 result is “inactive”. In the case of `c1ccc(CNc2ncnc3ccc(-c4cccnc4)cc23)cc1`, the half-maximal activity concentration (AC50) is 10 µM (active). In the case of `CCOC(=O)c1cnc(-n2nc(C)cc2C)nc1NCCO`, the AC50 entry was “inactive”. With `CN(C)CC(CN(C)C)c1ccccn1`, the activity, negative = inhibition was 6.41% [at 11.4 µM] (inactive). Turning to `COc1ccc(S(=O)(=O)N2CC3CCCN3c3ccc(C(F)(F)F)cc32)cc1` (configuration not stated), the AC50 result is “inactive”. In the case of `CCc1nc(N[C@H](C(=O)O)C(C)CC)c2oc3ccccc3c2n1` (some centres not stated), the AC50 entry was “inactive”. As for `Cc1ccc(S(=O)(=O)N[C@H]2COC(=O)[C@@H](C)COC(=O)[C@H](C)NC(=O)C/C=C\[C@H]2C)cc1`, the activity, negative = inhibition is -1.17% [at 11.4 µM] (inactive). For the compound `CNCC[C@H](Oc1ccccc1OC)c1ccccc1`, the AC50 is 1.26 µM (active) and inactive.

Take `COc1ccc(NC(=O)N2CCCC2C(=O)Nc2ccccc2)cc1` (configuration not stated): the AC50 entry was “inactive”.

With `O=C(NC1CCCC1)C1CC(c2ccc(F)cc2)=NO1` (configuration not stated), the AC50 entry was “inactive”. In the case of `COc1ccc(C2/C(=C(/O)c3ccccc3)C(=O)C(=O)N2c2ccccn2)c(OC)c1` (configuration not stated), the AC50 result is “inactive”. The same measure, in the same setting: the same measure for `COc1ccc(-n2c(C)n[nH]c2=O)cc1OC`: “inactive”. In the case of `COCCn1c(=O)c(-c2cc(F)cc(F)c2)nc2cnc(N3CCNCC3)nc21`, the AC50 result is “inactive”. For the compound `O=C(Nc1ccccc1)N1CCC2(CC1)CCN(C(=O)c1cnccn1)CC2`, the AC50 result was “inactive”. Take `CC(C)(C)C1CCc2c(C(=O)N/N=C/c3cccs3)csc2C1` (configuration not stated): the AC50 entry was “inactive”. In the case of `c1csc(CNc2nc(-c3ccc4c(c3)OCO4)nc3ccccc23)c1`, the AC50 was 10 µM (active). Regarding `CCOC(=O)c1c(NC(=O)Cn2cc([N+](=O)[O-])cn2)sc2c1CCC2`, the AC50 result was “inactive”.

With `CC(=O)NCCNc1ncncc1-c1ccc(N(C)C)cc1`, the AC50 entry is “inactive”. Take `CCc1ccc(C(=O)CN(C#N)c2nc(C)cc(C)n2)cc1`: the half-maximal activity concentration (AC50) is 6.31 µM (active). As for `CC1CCC(C(C)C)C(OCC(O)CN2CCN(Cc3ccccc3)CC2)C1` (configuration not stated), the AC50 was 0.112 µM (active). In the case of `Cc1ccc(NC(=O)C2C3CCCC2C3c2ccccc2)cc1C` (configuration not stated), the AC50 entry is “inactive”.

In the case of `CC(Sc1nc(-c2ccccc2)cc(C(F)(F)F)n1)C(=O)N1CCCCC1` (configuration not stated), the AC50 entry was “inactive”.

Regarding `Cc1nc(SCC(=O)Nc2c(C)n(C)n(-c3ccccc3)c2=O)nc(C)c1C`, the AC50 result is “inactive”. As to `C/C(=N/O)[C@@H]1C[C@H](CC(=O)O)C1(C)C`, the activity, negative = inhibition is -1.22% [at 11.4 µM] (inactive).

`CSc1nsc(SCc2ccc(Cl)cc2)n1`: the AC50 result is “inactive”. Still for that read-out and setting: the same measure for `OCCN1CCN(c2nc(N3CCCCC3)nc(N3CCCCC3)n2)CC1`: “inactive”; for `O=c1c(Cc2ccccc2)c(O)nc2n1CCS2`: “inactive”.

Regarding `O=C1CC(c2ccc(F)cc2)Cc2nc(NCC3CCCO3)ncc21` (configuration not stated), the AC50 entry was “inactive”. As to `COC(=O)N1CCC2(CCCN(Cc3ccc(C#N)cc3)C2)CC1`, the AC50 was 0.316 µM (active). With `O=C(O)c1cc(-c2ccc(-c3ccc(-c4cc(C(=O)O)c5cc(Cl)ccc5n4)cc3)cc2)nc2ccc(Cl)cc12`, the activity, negative = inhibition is 16.7% [at 11.4 µM] (inactive).

For `COc1ccc2[nH]cc(CCNc3ccnc(-c4ccoc4)n3)c2c1`, the half-maximal activity concentration (AC50) was 12.6 µM (active). Turning to `Cc1ccc(CNC(=O)C2CCC(=O)N2C2CCCCC2)cc1` (configuration not stated), the AC50 result was “inactive”. In the case of `C=CCN(CC=C)CC(O)Cn1c2ccccc2c2ccccc21` (configuration not stated), the AC50 is 0.224 µM (active). With `CC(C)(Oc1ccc(Cl)cc1)C(=O)Nc1cccnc1`, the AC50 entry was “inactive”. As for `CCCC12CN3CC(CCC)(CN(C1)C3C(O)C(O)C(O)CO)C2=O` (configuration not stated), the AC50 result is “inactive”.

Regarding `Cc1cccc(N/C(=N\S(=O)(=O)c2ccccc2)C(F)(F)F)c1`, the AC50 entry is “inactive”. With `CC(=O)Nc1ccc2nc(C3CCCCC3)[nH]c2c1`, the concentration at half-maximal activity (AC50) is 12.6 µM (active). Take `CC(C)CO/N=C1/[C@H]2O[C@@H]2[C@@H](O)[C@H]2[C@H]1CCn1c(=O)n(-c3ccccc3)c(=O)n12`: the activity, negative = inhibition was 12.6% [at 11.4 µM] (inactive). `O=C(O)[C@H]1CN(CCCP(=O)(O)O)CCN1`: the AC50 result is “inactive”. On to `CCn1c(CC(=O)Nc2ccc(C)cc2)nnc1SCC(=O)Nc1nc(C)cs1`, for which the AC50 entry was “inactive”. For the compound `O=c1oc2cc(N=Cc3ccc4c(c3)OCO4)ccc2c2ccccc12`, the activity, negative = inhibition is 4.96% [at 11.4 µM] (inactive). For the compound `Cc1nc2ccccc2nc1SCC(=O)N1CCC(C)CC1`, the AC50 result was “inactive”. On to `O=C(O)CNC(=O)c1ccccc1O`, for which the activity, negative = inhibition is 7.44% [at 11.4 µM] (inactive). Take `O=C(CCNC(=O)Cn1ccc2ccccc2c1=O)NCCCN1CCN(c2ccc(F)cc2)CC1`: the half-maximal activity concentration (AC50) is 10 µM (active). As to `O=C(Cc1ccccc1)N/N=C/c1cc(Br)c(Br)o1`, the AC50 entry is “inactive”. Regarding `CCCCOC(=O)Nc1nc2ccccc2s1`, the AC50 entry is “inactive”.

For `CN[C@H](CC(=O)O)C(=O)O`, the AC50 entry is “inactive”. As to `COC(=O)c1ccc(C(=O)OC)c(NC(=O)CSCc2ccc(Br)cc2)c1`, the AC50 entry was “inactive”.

As for `CCOc1c(OC(C)=O)ccc(/C=C2\N=C(SCC)SC2=O)c1[N+](=O)[O-]`, the AC50 is 11.2 µM (active). With `COc1cc(CNCc2cccs2)ccc1OCC(N)=O`, the half-maximal activity concentration (AC50) was 2 µM (active). With `N#Cc1ccc(CN2CCCC3(CCN(S(=O)(=O)c4ccccc4)CC3)C2)cc1`, the AC50 is 0.631 µM (active).

`Cc1cc2cccc(C)c2nc1SCC(=O)N(C)c1nc(-c2ccccc2)cs1`: the AC50 entry is “inactive”. As to `CN(C)c1cc(=O)n2c(n1)SCCC2`, the AC50 result is “inactive”. For the compound `CCC(C)NC(=O)NC(=O)N(C1CCCCC1)S(C)(=O)=O` (configuration not stated), the AC50 entry was “inactive”. As to `CCOC(=O)CCN1C(=O)[C@H]2[C@H]3[C@H](O)[C@H](O)C/C(=N/O[C@@H]4O[C@@H](COC(C)=O)[C@@H](OC(C)=O)[C@@H](OC(C)=O)[C@H]4OC(C)=O)[C@H]3CC[C@@H]2C1=O`, the half-maximal activity concentration (AC50) is 3.16 µM (active). As to `O=C(NCc1ccco1)c1cc(C(=O)C2CCCCC2)c[nH]1`, the AC50 result was “inactive”.

On to `COCCn1c(=O)c(-c2ccc(Cl)cc2)nc2cnc(N3CCOCC3)nc21`, for which the AC50 result was “inactive”. Same read-out and setting: the same measure for `COC(=O)N1CCC2(CC1)CN(c1ccccc1)C2`: “inactive”. In the case of `O=c1[nH]c(SCc2cccc([N+](=O)[O-])c2)nc2nc[nH]c12`, the activity, negative = inhibition is 10.7% [at 11.4 µM] (inactive).

Take `CCCCNC(=O)NS(=O)(=O)c1cnccc1Sc1ccc(Cl)cc1`: the AC50 result was “inactive”. On to `O=c1c(-c2cc(F)cc(F)c2)nc2cnc(N3CCOCC3)nc2n1-c1ccccc1`, for which the AC50 entry was “inactive”. For `Cc1nonc1NC(=O)OCCN1CCOC1=O`, the AC50 entry was “inactive”. Turning to `C/C(=N\NC(=O)c1ccc(Cl)cc1)c1ccc(Br)s1`, the AC50 result was “inactive”.

Take `Cc1ccc(-c2csc(NC(=S)NC(=O)/C=C/c3ccco3)n2)cc1`: the AC50 result is “inactive”. As for `COc1cc(CNC(C)(C)CO)ccc1OCC(=O)Nc1ccc(Br)cc1`, the concentration at half-maximal activity (AC50) was 5.01 µM (active). With `Cc1cc(-c2c(C)[nH]n(-c3ccccc3)c2=O)n(-c2ccccc2)n1`, the AC50 result was “inactive”.
